High-throughput results from PubChem BioAssay.
CHT PAM: CHT positive allosteric modulators, primary screen, cell-based, membrane potential dye, choline EC20. High affinity choline transporter 1 (Homo sapiens), Q9GZV3. CHT-expressing cells; active compounds read high; LV-AA mutant CHT in HEK293 cells. B-score at 10 µM. 310,000 compounds, 0.49% hits. AID 488977, 2010;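 active = initial fluorescence not abnormally high and integrated response B-score, plate-corrected, over 3 SD above library mean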
Target sequence (Q9GZV3 whole entry, looked up): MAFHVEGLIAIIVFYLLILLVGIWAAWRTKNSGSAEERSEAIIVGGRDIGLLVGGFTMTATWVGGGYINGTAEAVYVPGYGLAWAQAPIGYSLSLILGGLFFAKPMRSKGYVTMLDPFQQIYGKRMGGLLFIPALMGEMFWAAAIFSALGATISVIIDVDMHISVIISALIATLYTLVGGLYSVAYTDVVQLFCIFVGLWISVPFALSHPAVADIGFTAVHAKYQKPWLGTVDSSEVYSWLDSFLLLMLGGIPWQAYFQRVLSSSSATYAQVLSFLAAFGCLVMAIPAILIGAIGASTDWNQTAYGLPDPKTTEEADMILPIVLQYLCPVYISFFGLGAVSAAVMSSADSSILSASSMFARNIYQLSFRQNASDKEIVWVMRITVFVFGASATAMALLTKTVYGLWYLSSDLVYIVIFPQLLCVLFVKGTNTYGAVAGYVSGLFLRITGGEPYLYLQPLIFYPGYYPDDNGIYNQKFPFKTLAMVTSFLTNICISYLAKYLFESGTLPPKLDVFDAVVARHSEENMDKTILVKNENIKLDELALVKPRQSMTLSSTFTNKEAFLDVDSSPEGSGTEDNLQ
MIN6 prolif: inducers of MIN6 beta-cell proliferation, primary screen, ATP luminescence, uHTS | MIN6 cells proliferation, ATPlite luminescence, 48 h; cells starved in 0.2% serum; 100% = growth in 10% serum | proliferation, % at 10 µM | 330,000 compounds, 0.29% hits | AID 2380, 2010;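 active = compounds whose signal lies at least 3.5 SD above the mean of all wells on their plate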
H9c2 TAG inh: inhibitors of triacylglycerol accumulation, primary screen, cell-based, uHTS, fluorescence, H9c2; inhibition, % at 12.5 µM; 230,000 compounds, 0.66% hits; H9c2 cells, Nile Red lipid (TAG) fluorescence; cells loaded with 200 µM oleic acid; AID 651582, 2012;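 active = pattern-corrected inhibition of lipid staining of at least 50% with the nuclear-stain viability signal not falling by more than 50%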
CHT inh: inhibitors of human choline transporter CHT. High affinity choline transporter 1 (Homo sapiens), Q9GZV3. CHT-expressing cells, membrane potential dye, choline response; active compounds read low. B-score at 10 µM. 310,000 compounds, 0.86% hits. AID 488975, 2010;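 active = B-score over 3 SD under the library average, and starting fluorescence ratio not unusually high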;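 also: choline stimulus applied at its EC90 after an EC20 pre-addition; B-score computed on integrated fluorescence ratio after choline addition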
H9c2 TAG conf: triacylglycerol accumulation inhibitors, retest, confirmation, cell-based, single concentration, Nile Red fluorescence, H9c2 | shares compounds with H9c2 TAG inh | H9c2 lipid accumulation; cells loaded with 200 µM oleic acid | inhibition, % at 12.5 µM | 990 compounds, 71% hits;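 active = mean inhibition across replicates of 40% or more; inactive = mean inhibition below 40%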
Large screens that a line does not name were inactive (follow-up assays come after a bar, where shown). An excerpt weighted towards active compounds, which were near 1.7% of everything screened.

Cc1c(OCC(=O)NCCCN2CCCC2=O)ccc2c3c(c(=O)oc12)CCCC3	none (no result: H9c2 TAG inh)
CC(C)CC(N)c1csc(NC(=O)Nc2ccccc2Cc2ccccc2)n1 (centres undefined)	H9c2 TAG inh 114 (no result: CHT PAM, MIN6 prolif, CHT inh) | H9c2 TAG conf 69
COc1cc(C2C3=C(COC3=O)Oc3cc4c(cc32)OCO4)ccc1O (centres undefined)	H9c2 TAG inh 55 (no result: CHT PAM, MIN6 prolif, CHT inh) | H9c2 TAG conf 71
Nc1cccc(N=[N+]([O-])c2cccc(N)c2)c1	none (no result: CHT PAM, MIN6 prolif, CHT inh)
C=CCC[C@@H](Cc1ccc(F)cc1)C(=O)OC[C@H](C)NC(=O)[C@@H](CC=C)CC(=O)N[C@@H](CO)Cc1ccccc1	none (no result: CHT PAM, CHT inh)
COCCNC(=O)C1(C)CCCN(CCS(=O)(=O)c2ccc(C)cc2)C1 (centres undefined)	none (no result: CHT PAM, MIN6 prolif, CHT inh)
CCOc1ccc(CCNC(=O)c2cc3sccc3n2CC)cc1OCC	H9c2 TAG inh 79 | H9c2 TAG conf inactive
c1ccc(N(c2ccccc2)c2nc(N3CCCC3)nc(-n3ccnc3)n2)cc1	H9c2 TAG inh 60 | H9c2 TAG conf 43
CCOC(=O)c1sc(NC(=O)CCN2C(=O)c3ccccc3C2=O)c(C(=O)OCC)c1C	none (no result: H9c2 TAG inh)
COc1ccc(Nc2cccc3ccccc23)cc1	H9c2 TAG inh 65 | H9c2 TAG conf inactive
COc1ccc(NC(=O)C2(C)Cc3c(-c4cccc(C(N)=O)c4)ccnc3O2)cn1 (centres undefined)	H9c2 TAG inh 50 (no result: CHT PAM, MIN6 prolif, CHT inh) | H9c2 TAG conf 55
CC(NCc1ccc([N+](=O)[O-])cc1)C1COc2ccccc2O1 (centres undefined)	none (no result: H9c2 TAG inh)
COc1cc(NC(=O)Nc2nc(C(N)CCc3ccccc3)cs2)cc(OC)c1OC (centres undefined)	H9c2 TAG inh 83 (no result: CHT PAM, MIN6 prolif, CHT inh) | H9c2 TAG conf 89
COCCN(Cc1ccccc1)C(=O)C1CCN(C(=O)Nc2ccccc2)CC1	H9c2 TAG inh 54 (no result: CHT PAM, CHT inh) | H9c2 TAG conf 45
CC1(C(=O)NCc2ccccc2)Cc2c(-c3cccc(C(N)=O)c3)ccnc2O1 (centres undefined)	H9c2 TAG inh 55 (no result: CHT PAM, MIN6 prolif, CHT inh) | H9c2 TAG conf 60
c1ccc(OCc2noc(CN3CCC(C4CCCCC4)C3)n2)cc1 (centres undefined)	none (no result: H9c2 TAG inh)
CCCCNC(=O)C1(C)CCN1C(=O)c1cccnc1Oc1ccccc1 (centres undefined)	none (no result: CHT PAM, MIN6 prolif, CHT inh)
NC(c1csc(Nc2ccc(C(=O)c3ccccc3)cc2)n1)C1CCCCC1 (centres undefined)	H9c2 TAG inh 57 (no result: CHT PAM, MIN6 prolif, CHT inh) | H9c2 TAG conf inactive
Cc1cc(C)n(C(=O)Cn2nc(C)c(Br)c2C)n1	none
CC(C1CCN(Cc2cn(C)nc2-c2cccc(Cl)c2)CC1)N1CCOCC1 (centres undefined)	none
O=C1C=C(O)C(n2cncn2)C(c2ccc3c(c2)OCO3)C1 (centres undefined)	none
COc1cc(NC(=O)c2ccco2)c(OC)cc1NC(=O)CCC(=O)Nc1cccc(C)c1C	H9c2 TAG inh 56 | H9c2 TAG conf 52
CCCCCCN1C[C@H](O)[C@@H](n2cc(C3CC3)nn2)C[C@@H]1c1ccccc1	none (no result: CHT PAM, MIN6 prolif, CHT inh)
Oc1c(C(Nc2cccc(C(F)(F)F)c2)c2ccncc2)ccc2cccnc12 (centres undefined)	none
N#Cc1ccc(S(=O)(=O)NCC(=O)OCC(=O)N2CCCC2=O)cc1	none
CC1(C(=O)NCc2ccc(F)c(F)c2)Cc2c(-c3cccc(C(N)=O)c3)ccnc2O1 (centres undefined)	none (no result: CHT PAM, MIN6 prolif, CHT inh)
COC(=O)c1c(NC(=O)CN2C(=O)C(=O)N(C(C)C)C2=O)sc(C)c1C	none (no result: CHT PAM, CHT inh)
Cc1ccccc1OCCNc1cc(N2CC(C)NC(C)C2)ccc1[N+](=O)[O-] (centres undefined)	H9c2 TAG inh 56 | H9c2 TAG conf 62
COc1ccc(-c2nc3ccc(Cl)cn3c2NC2CCCCC2)cc1SC1CCCCC1	H9c2 TAG inh 63 (no result: CHT PAM, CHT inh) | H9c2 TAG conf 70
CC1CCCN(c2c([N+](=O)[O-])c(=O)oc3ccccc23)C1 (centres undefined)	none (no result: H9c2 TAG inh)
NC(=O)c1cccc(-c2ccnc3c2CC(C(=O)NCc2ccccc2)O3)c1 (centres undefined)	H9c2 TAG inh 50 (no result: CHT PAM, MIN6 prolif, CHT inh) | H9c2 TAG conf 54
Cn1c(N)c(C(=O)COC(=O)c2ccc([N+](=O)[O-])o2)c(=O)n(C)c1=O	H9c2 TAG inh 88 | H9c2 TAG conf 101
CCOC(=O)CSc1nnc2n(C3CCCCC3)c(=O)c3c4c(sc3n12)CCCC4	none (no result: H9c2 TAG inh)
O=C(CNC(=O)c1cccc(Cl)c1)N/N=C/C=C/c1ccccc1	none (no result: H9c2 TAG inh)
O=C(O)CC1(CC(=O)Nc2ccccc2Br)CCCC1	none
CC(C)c1ccc(NC(=O)Nc2nc(C(N)C3CCCCC3)cs2)cc1 (centres undefined)	H9c2 TAG inh 130 (no result: CHT PAM, MIN6 prolif, CHT inh) | H9c2 TAG conf 133
CCOc1c(Br)cc(CNC2CCCCCCC2)cc1OC	H9c2 TAG inh 70 | H9c2 TAG conf 80
CN(C)CCCN1c2ccccc2Sc2ccc3ccccc3c21	H9c2 TAG inh 50 (no result: CHT PAM, MIN6 prolif, CHT inh) | H9c2 TAG conf 60
CN(C)c1ccc(NC(=O)Nc2nc(C(N)C3CCCCC3)cs2)cc1 (centres undefined)	H9c2 TAG inh 74 (no result: CHT PAM, MIN6 prolif, CHT inh) | H9c2 TAG conf 56
CN1CCN(c2ccccc2NC(=O)c2ccc(F)cc2)CC1	none
FC(F)(F)c1cc(C(F)(F)F)c2ccc(N/N=C/c3ccccc3)nc2n1	none
CCN(C[C@H]1N[C@@](CC)(C(=O)OC)[C@H]2C(=O)N(Cc3ccccc3)C(=O)[C@@H]12)S(=O)(=O)c1ccc(C(C)(C)C)cc1	H9c2 TAG inh 65 (no result: CHT PAM, CHT inh) | H9c2 TAG conf 60
Cc1ccc(C(=O)NNC(=O)c2n[nH]c(=O)c3ccccc23)cc1C	none (no result: CHT PAM, CHT inh)
Cc1cc(NC(=O)CSc2nc(-c3ccco3)cc(C(F)(F)F)n2)no1	H9c2 TAG inh 66 | H9c2 TAG conf 58
CSCCC(NC(=O)c1ccc([N+](=O)[O-])cc1Cl)C(=O)OC(C)C(=O)NCc1ccco1 (centres undefined)	none
COC(=O)Cn1c(CN2CCOCC2)nc2c1c(=O)n(C)c(=O)n2C	none
CC1(C(=O)NCc2ccco2)Cc2c(-c3cccc(C(F)(F)F)c3)ccnc2O1 (centres undefined)	H9c2 TAG inh 54 (no result: CHT PAM, MIN6 prolif, CHT inh) | H9c2 TAG conf 46
C=CCC[C@H](Cc1ccc(F)cc1)C(=O)OC[C@H](C)NC(=O)[C@@H](CC=C)CC(=O)N[C@H](CO)Cc1ccccc1	H9c2 TAG inh 55 (no result: CHT PAM, CHT inh) | H9c2 TAG conf 44
COc1cc(-c2cc3nc(NCCOc4ccccc4)ccn3n2)cc(OC)c1OC	H9c2 TAG inh 54 (no result: CHT PAM, MIN6 prolif, CHT inh) | H9c2 TAG conf 49
O=C(c1ccc2c(c1)OCO2)C1CCCN(Cc2ccccc2OC(F)F)C1 (centres undefined)	none
